Sfp inh: inhibitors of Bacillus subtilis Sfp phosphopantetheinyl transferase; Q9F4F7; Biochemical Sfp PPTase activity, qHTS; Potency, µM, usual class: inhibitors; hit rate 3.5% among 310,000; AID 1490;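 note: the enzyme is Sfp with the accession as filed and its product quenches rhodamine fluorescence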
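Compounds were incubated with enzyme (final 15 nM) for 15 min at room temperature before substrate addition started the reaction. Fluorescence at 525 nm excitation, 598 nm emission was recorded immediately and after 30 minutes.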
uPA generation: cell surface uPA generation inhibition | cell surface uPA generation assay, qHTS | Potency, µM (doses to about 38.3 µM), hits mostly inhibitors | hit rate 0.31% among 330,000; active = well fitted inhibition curve with a large enough effect; inconclusive = small, poorly fitted or top-dose-only effect; inactive = no such curve, though single readings can be large or run the other way; tested in mouse RAW 264.7 cells; note: nearly all actives have a fitted effect of over 55% in size
TCR act: activators of T cell receptors | AID 504894 | primary human leukocytes, anti-CD3, IL-2 HTRF, 48 h | 330,000 tested, under 10 active | Potency, µM (top dose mostly 9.22 µM), hits mostly activators
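HTRF read-out of IL-2 secretion: europium cryptate donor excited at 320nm, d2 acceptor emission at 665nm. Cells were primary human leukocytes incubated 48 hr with compounds and a-CD3 beads, supplying TCR signal only.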
ClpP mod: qHTS Assay for Activators of ClpP | purified B. subtilis ClpP, FRET peptide cleavage, 20 min | Potency, µM (highest dose often 57.5 µM) | hit rate 1.9% among 340,000; active = well fitted falling curve with a large enough effect; inconclusive = small, poorly fitted or top-dose-only effect; inactive = no such curve, though single readings can be large or run the other way; note: the source files actives as falling curves though it sought activators and does not explain the sign; nearly all actives have a fitted effect of over 65% in size
Target sequence (P80244 whole entry, looked up): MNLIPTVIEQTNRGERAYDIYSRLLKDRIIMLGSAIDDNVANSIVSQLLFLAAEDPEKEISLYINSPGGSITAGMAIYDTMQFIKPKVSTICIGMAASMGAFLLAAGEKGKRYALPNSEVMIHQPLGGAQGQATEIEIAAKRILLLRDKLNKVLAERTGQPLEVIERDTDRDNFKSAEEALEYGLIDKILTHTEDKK
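Buffer: 100 mM Tris/HCl pH8, 100 mM KCl, 0.05% low protease BSA, 2.5% glycerol, 0.01% Tween-20. ClpP 10 microg/mL final; 20 min RT; delta FRET normalized to ADEP and DMSO controls.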
Of the large screens only hits and unclear results are named; the others gave an inactive call; ! = a repeat was not active. Shown are actives, neighbours in structure and some others; about 4.2% of the full set was active somewhere. Unless noted, calls come from the whole dose curve; as a rule, active = well fitted curve in the direction sought with a large enough effect; inconclusive = small, poorly fitted or top-dose-only effect, or another doubt; inactive = no such curve, though single readings can be large; an effect the other way counts as inactive or inconclusive.

Cc1ccc(OCCn2cc(/C=C3\C(=O)NN(c4ccccc4)C3=O)c3ccccc32)cc1	Sfp inh inconclusive, ClpP mod 17.8µM
COC(=O)/C(C#N)=C/c1ccc(OC(=O)c2ccccn2)cc1	Sfp inh 14µM
COc1cccc(CN2CCCC(C(=O)Nc3ccc(-c4cscn4)cc3)C2)c1 (stereo not drawn)	uPA generation 7.1µM
CCOc1ccccc1C(=O)Nc1ccc(-n2nncc2-c2ccccc2)cc1	none (no result: Sfp inh, uPA generation, TCR act)
O=C(NCc1ncc(C(F)(F)F)cc1Cl)Nc1ccccc1	none
Clc1ccc(Cn2c3c(c4ccccc42)CCc2cc4ccccc4nc2-3)cc1	none (no result: Sfp inh, uPA generation, TCR act)
CCOC(=O)CC1(C)NC(=O)c2c(C)sc(C(=O)OCC)c2N1 (stereo not drawn)	ClpP mod inconclusive
CC(C)CCNC(=O)C(=O)Nc1ccc2c(c1)N(S(=O)(=O)c1cccs1)CCC2	none (no result: Sfp inh, ClpP mod)
Cc1ccc(S(=O)(=O)c2nc(-c3ccccc3Cl)oc2N(C)C)cc1	none
CC1CN(C(=O)COC(=O)c2cnc(Cl)c(Cl)c2)CC(C)O1 (stereo not drawn)	ClpP mod 31.6µM (no result: Sfp inh)
NC(=S)N/N=C/c1ccc2cccc(OCc3ccccc3)c2n1	none (no result: ClpP mod)
CC(=O)Nc1ccc(-c2csc(NCc3ccccc3)n2)cc1	none (no result: uPA generation)
CN(C)c1nc(-c2ccoc2)nc2ccccc12	Sfp inh 50µM (no result: uPA generation, TCR act, ClpP mod)
NC(=O)CNc1n[nH]c(=S)[nH]c1=O	Sfp inh 79.4µM (no result: ClpP mod)
CCOC(=O)C(C)Oc1cccc2c(=O)n(CC(=O)NCc3ccc(F)cc3)ccc12 (stereo not drawn)	uPA generation 0.32µM
CCCCOC(=O)CNc1n[nH]c(=S)[nH]c1=O	Sfp inh 56.2µM (no result: uPA generation)
CCOC(=O)Cc1cc(-c2ccc(O)cc2)nc2ccc3ccccc3c12	ClpP mod 31.6µM (no result: TCR act)
CCCCc1cc2c(cn1)=C(OC(=O)c1ccco1)C(C)(OC(=O)CC)C(=O)C=2 (stereo not drawn)	none (no result: uPA generation, TCR act, ClpP mod)
CCOC(=O)c1cc2c(=O)n3ccccc3nc2n(CCCOC)c1=NC(=O)c1cccnc1	none (no result: uPA generation, ClpP mod)
O=C(CN1CC(=O)Nc2ccccc21)Nc1ccc(F)c(F)c1	Sfp inh 39.8µM
CCc1ccc2oc(C(=O)Nc3nc(-c4ccccc4)ns3)c(C)c2c1	ClpP mod 25µM (no result: Sfp inh, uPA generation, TCR act)
Cc1ccnc2ccc(-c3nc4ccccc4o3)cc12	ClpP mod 35µM!
COc1ccc2c(c1)CC/C(=C\Nc1ccc3c(c1)OCO3)C2=O	Sfp inh 22µM, uPA generation inconclusive
CCOc1ccc(NC(=O)Nc2cc(-c3ccccc3)sc2C(=O)OC)cc1	none
COc1cccc(-c2noc(Cn3nc(C)c([N+](=O)[O-])c3C)n2)c1	Sfp inh 35µM
Cc1ccc(C(=O)N[C@@H](C)CN2C3=NC[C@H](C(C)C)N3C[C@H]2Cc2ccc(O)cc2)cc1Br	Sfp inh 40µM
CCCC(=O)Nc1ccc(-c2nc3cc(C)ccc3o2)cc1	ClpP mod 40µM
Cc1ccc(C(=O)c2c(N)c(C(=O)Nc3ccccc3Cl)c3ccccn23)cc1	none (no result: Sfp inh, uPA generation, TCR act)
O=C(O)CCc1ccc(-c2ccccc2)n1Cc1ccco1	Sfp inh 35µM, ClpP mod 28µM
Cc1cccnc1NC(=O)Nc1cccc2ccccc12	ClpP mod 25µM
CCCCC1SC(N)=NC1=O (stereo not drawn)	none (no result: Sfp inh, ClpP mod)
Cc1ccc(OCCn2c(=S)[nH]c3ccccc32)c(C(C)C)c1	none
COc1ccc(C(=O)c2c(C)oc3ccc(O)c(CN4CCOCC4)c23)cc1	Sfp inh 56µM
COc1ccc(NC(=O)NC2COc3ccccc3C2)cc1Cl (stereo not drawn)	none (no result: Sfp inh, uPA generation, TCR act)
Cc1cc(C)c2cc(CN(CCO)Cc3nnnn3Cc3ccc(F)cc3)c(=O)[nH]c2c1	ClpP mod 20µM
NS(=O)(=O)c1ccc(CCNCc2cc(Br)ccc2OCc2ccccc2F)cc1	Sfp inh 50.1µM (no result: ClpP mod)
Nc1nc(-c2ccco2)c(-c2ccco2)s1	Sfp inh 16µM
CCOc1ncccc1C(=O)Nc1ccc(Cl)c(S(=O)(=O)N2CCCC2)c1	none (no result: TCR act)
Cn1nnc2c(NCc3ccco3)ncnc21	none (no result: Sfp inh, uPA generation, TCR act)
CCN(Cc1ccccc1)C1CCN(Cc2ccc(SC)cc2)CC1	Sfp inh 32µM (no result: ClpP mod)
CCCc1c(CC)c(=N)c2ccccc2n1C	ClpP mod 28.2µM (no result: TCR act)
COc1ccc(N2CC(NC(=O)/C=C\c3ccc4c(c3)OCO4)CC2=O)cc1 (stereo not drawn)	ClpP mod 28µM (no result: Sfp inh, uPA generation, TCR act)
CC(C)(C)C(=O)Nc1nc(=S)ss1	Sfp inh 22µM
CCOc1ccc(OCCn2c(=S)[nH]c3ccccc32)cc1	uPA generation inconclusive
O=C(O)[C@H]1CCCN1	Sfp inh 45µM! (no result: uPA generation, TCR act, ClpP mod)
C=CCNC(=S)NCc1cccnc1	Sfp inh 79µM
OC(c1ccccc1)(c1nc(-c2cc(F)cc(F)c2)cs1)C(F)(F)F (stereo not drawn)	none (no result: Sfp inh, uPA generation, TCR act)
O=C(COc1ccc2c(c1)OCO2)Nc1ccccc1C(F)(F)F	none (no result: ClpP mod)
COc1ccc2nc3ccccc3nc2c1N	Sfp inh 4.47µM (no result: ClpP mod)
C#CCOCCOCCOCCNc1nc(N2CCN(C(=O)[C@H](Cc3ccc(O)cc3)n3cc([C@@H](N)C(C)CC)nn3)CC2)nc(N2CCN(C(=O)[C@H](Cc3cc4ccccc4[nH]3)n3cc([C@@H](N)C(C)CC)nn3)CC2)n1 (stereo partly drawn)	none
CCOC(=O)[C@]12CCCC=C1N(Cc1cccc3ccccc13)C(=O)[C@H](CC(=O)N1CCOCC1)C2	none (no result: Sfp inh, uPA generation, TCR act)
O=C(NCc1cccc2[nH]ccc12)C1CCC(=O)N(CCc2ccccc2)C1 (stereo not drawn)	none
Cc1cc(Sc2ncnc(N)c2[N+](=O)[O-])ncn1	Sfp inh 50µM (no result: uPA generation)
CCOC(=O)COc1ccc2c(C)c(CCN(CC)CC)c(=O)oc2c1Cl	none (no result: uPA generation, TCR act, ClpP mod)
CCC(=O)NCCC(c1ccco1)c1ccccc1OC (stereo not drawn)	Sfp inh 11µM
Cc1ncc(CN2CCCC(C(=O)Nc3ccc(-c4cscn4)cc3)C2)cn1 (stereo not drawn)	none (no result: TCR act)
Cc1ccc(/C=C2\SC(=S)N(c3cccnc3)C2=O)o1	Sfp inh 50µM
COC(=O)c1cccc(S(=O)(=O)N(Cc2ccco2)Cc2cc3cc(OC)c(OC)cc3[nH]c2=O)c1	ClpP mod 28µM (no result: uPA generation)
COc1ccc(N2CCN(c3ccnc4cc(Cl)ccc34)CC2)cc1	Sfp inh 56µM (no result: ClpP mod)
COc1ccc2oc(=O)c(C(=O)NCc3ccc(F)cc3)cc2c1	none (no result: TCR act)
COc1cccc(OCc2nc(-c3cccc([N+](=O)[O-])c3)no2)c1	none (no result: ClpP mod)
CCCCN(CC)Cc1ccc(CNC(=S)Nc2c(C)cc(C)cc2C)o1	Sfp inh 45µM (no result: ClpP mod)
Cn1c(=O)c2[nH]c(C(O)c3ccc(Cl)cc3)nc2n(C)c1=O (stereo not drawn)	none (no result: Sfp inh)

From PubChem
